Experimental data as given in the supplement of paper PMC11006884.
Of roughly 6,500 targets only a part is listed; those with a hit were picked by preference. About 2% of all pairs of compound and target were hits. Unmarked numbers belong to inactive results.

Compound: COC(=O)C#Cc1ccccc1 [methyl 3-phenylpropiolate]
Assay: log2 ratio of iodoacetamide-alkyne labeling of the cysteine site, DMSO over compound (competition); higher = stronger covalent engagement of the cysteine by the compound, active = 1 or more
Conditions: 500 µM; treatment time 1 h; system: HEK293T cell lysate
Summary of the method: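 For each cysteine, the log2 competition ratio is mean control-channel reporter intensity over mean compound-channel reporter intensity. HEK293T lysate (2 mg/mL) was exposed to vehicle or electrophile (500 µM, 1 h, ambient temperature), labelled with iodoacetamide alkyne (1 h), clicked to sCIP-TMT reagents, digested overnight with trypsin at 37 °C, streptavidin-enriched and analysed by Orbitrap Eclipse LC-MS/MS with FAIMS and FragPipe. Cysteines quantified in only one of three replicates, each with duplicate channels, were excluded.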

Chain of UniProt Q15813 (Q15813 whole entry, looked up): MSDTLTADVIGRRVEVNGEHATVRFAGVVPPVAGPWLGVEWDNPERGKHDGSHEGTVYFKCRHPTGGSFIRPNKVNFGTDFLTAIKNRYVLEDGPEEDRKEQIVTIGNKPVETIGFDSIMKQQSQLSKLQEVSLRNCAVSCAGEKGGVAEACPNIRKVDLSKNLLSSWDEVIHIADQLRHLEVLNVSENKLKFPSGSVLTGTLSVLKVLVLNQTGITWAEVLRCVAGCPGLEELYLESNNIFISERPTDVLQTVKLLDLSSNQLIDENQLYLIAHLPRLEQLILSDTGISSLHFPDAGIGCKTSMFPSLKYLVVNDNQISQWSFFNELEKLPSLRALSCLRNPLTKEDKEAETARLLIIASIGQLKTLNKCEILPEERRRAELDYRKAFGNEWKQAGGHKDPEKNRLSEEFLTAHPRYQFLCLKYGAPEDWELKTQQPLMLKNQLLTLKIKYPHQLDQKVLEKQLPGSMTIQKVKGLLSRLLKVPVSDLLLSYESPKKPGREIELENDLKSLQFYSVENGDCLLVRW
Chain of UniProt Q04724 (Q04724 whole entry, looked up): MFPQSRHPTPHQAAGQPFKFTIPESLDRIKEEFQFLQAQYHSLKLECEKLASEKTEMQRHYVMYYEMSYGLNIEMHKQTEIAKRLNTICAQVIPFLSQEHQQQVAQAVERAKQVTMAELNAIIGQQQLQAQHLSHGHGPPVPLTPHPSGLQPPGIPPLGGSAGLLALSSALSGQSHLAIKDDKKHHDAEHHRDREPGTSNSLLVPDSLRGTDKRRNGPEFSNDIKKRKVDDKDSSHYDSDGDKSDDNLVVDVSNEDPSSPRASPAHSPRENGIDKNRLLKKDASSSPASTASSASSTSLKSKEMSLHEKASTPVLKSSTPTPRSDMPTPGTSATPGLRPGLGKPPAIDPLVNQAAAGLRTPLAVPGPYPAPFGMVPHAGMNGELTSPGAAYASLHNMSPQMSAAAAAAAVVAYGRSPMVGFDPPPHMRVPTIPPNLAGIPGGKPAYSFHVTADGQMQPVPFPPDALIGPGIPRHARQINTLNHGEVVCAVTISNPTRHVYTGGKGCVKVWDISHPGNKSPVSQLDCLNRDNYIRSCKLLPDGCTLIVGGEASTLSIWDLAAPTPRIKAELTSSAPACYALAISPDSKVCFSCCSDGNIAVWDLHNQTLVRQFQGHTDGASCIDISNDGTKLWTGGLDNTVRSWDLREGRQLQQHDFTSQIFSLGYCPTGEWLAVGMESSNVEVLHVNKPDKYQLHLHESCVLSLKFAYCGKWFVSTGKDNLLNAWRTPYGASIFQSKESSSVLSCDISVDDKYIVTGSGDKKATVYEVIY
Chain of UniProt Q13111 (Q13111 whole entry, looked up): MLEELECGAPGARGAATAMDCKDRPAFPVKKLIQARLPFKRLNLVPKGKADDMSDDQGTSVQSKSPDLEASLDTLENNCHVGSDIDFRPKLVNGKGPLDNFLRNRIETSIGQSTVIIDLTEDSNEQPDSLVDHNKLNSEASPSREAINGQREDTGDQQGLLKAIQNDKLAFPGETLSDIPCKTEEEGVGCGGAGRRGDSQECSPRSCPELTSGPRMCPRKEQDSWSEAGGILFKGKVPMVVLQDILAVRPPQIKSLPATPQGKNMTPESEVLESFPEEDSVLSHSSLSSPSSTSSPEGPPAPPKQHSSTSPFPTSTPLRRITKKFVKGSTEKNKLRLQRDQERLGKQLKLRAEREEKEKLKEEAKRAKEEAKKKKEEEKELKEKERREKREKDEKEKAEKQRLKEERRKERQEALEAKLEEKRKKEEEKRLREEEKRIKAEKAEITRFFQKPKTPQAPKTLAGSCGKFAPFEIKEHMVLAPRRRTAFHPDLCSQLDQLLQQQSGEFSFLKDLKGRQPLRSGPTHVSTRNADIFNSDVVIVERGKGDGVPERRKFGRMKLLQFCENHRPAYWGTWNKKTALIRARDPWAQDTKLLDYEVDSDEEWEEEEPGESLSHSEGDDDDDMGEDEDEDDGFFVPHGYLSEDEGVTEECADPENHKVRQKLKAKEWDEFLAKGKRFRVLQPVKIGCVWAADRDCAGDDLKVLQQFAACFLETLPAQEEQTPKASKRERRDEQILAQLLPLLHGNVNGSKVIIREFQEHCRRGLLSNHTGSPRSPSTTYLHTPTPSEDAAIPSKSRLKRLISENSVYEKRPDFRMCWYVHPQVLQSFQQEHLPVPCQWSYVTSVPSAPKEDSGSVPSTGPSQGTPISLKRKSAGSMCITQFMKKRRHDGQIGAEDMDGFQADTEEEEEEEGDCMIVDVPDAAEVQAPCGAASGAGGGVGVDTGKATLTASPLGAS
Chain of UniProt Q16134 (Q16134 whole entry, looked up): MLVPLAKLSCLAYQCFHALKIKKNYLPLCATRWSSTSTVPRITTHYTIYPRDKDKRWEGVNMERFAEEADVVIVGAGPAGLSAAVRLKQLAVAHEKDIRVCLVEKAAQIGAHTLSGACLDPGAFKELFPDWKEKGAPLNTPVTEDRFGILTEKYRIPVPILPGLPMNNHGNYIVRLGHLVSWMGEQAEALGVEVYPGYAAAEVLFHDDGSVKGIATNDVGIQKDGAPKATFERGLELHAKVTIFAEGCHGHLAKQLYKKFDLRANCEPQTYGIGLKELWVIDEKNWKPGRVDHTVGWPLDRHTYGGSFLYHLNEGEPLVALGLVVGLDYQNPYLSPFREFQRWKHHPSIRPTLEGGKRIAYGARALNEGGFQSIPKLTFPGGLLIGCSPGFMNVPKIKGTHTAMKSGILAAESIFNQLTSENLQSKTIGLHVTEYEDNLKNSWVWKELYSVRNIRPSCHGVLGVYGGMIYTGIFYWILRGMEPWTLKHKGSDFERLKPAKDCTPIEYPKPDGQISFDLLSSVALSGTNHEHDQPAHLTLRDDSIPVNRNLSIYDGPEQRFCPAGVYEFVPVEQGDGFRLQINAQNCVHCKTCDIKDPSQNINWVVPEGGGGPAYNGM
Chain of UniProt Q13263 (Q13263 whole entry, looked up): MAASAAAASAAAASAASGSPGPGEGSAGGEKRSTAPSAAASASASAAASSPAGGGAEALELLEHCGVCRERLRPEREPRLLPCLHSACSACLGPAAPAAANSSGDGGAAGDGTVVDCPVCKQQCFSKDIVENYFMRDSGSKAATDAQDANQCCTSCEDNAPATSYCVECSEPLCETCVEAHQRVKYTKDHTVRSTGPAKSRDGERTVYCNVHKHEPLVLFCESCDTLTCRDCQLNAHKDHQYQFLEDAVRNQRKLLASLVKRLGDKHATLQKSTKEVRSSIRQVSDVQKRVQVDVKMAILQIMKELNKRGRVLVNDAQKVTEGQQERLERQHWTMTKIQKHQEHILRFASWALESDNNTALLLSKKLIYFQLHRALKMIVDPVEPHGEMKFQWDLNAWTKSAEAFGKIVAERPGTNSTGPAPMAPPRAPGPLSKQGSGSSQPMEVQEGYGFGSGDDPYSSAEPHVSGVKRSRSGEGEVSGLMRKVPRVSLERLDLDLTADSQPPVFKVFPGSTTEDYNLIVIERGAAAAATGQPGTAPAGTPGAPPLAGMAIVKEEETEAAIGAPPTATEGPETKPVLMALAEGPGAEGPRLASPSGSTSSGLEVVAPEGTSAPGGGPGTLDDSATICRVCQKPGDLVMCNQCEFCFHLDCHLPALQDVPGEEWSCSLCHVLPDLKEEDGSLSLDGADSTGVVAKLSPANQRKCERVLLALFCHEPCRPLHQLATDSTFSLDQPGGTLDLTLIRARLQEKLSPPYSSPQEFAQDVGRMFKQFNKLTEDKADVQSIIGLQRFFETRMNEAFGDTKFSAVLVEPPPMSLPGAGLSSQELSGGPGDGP
Chain of UniProt P53618 (P53618 whole entry, looked up): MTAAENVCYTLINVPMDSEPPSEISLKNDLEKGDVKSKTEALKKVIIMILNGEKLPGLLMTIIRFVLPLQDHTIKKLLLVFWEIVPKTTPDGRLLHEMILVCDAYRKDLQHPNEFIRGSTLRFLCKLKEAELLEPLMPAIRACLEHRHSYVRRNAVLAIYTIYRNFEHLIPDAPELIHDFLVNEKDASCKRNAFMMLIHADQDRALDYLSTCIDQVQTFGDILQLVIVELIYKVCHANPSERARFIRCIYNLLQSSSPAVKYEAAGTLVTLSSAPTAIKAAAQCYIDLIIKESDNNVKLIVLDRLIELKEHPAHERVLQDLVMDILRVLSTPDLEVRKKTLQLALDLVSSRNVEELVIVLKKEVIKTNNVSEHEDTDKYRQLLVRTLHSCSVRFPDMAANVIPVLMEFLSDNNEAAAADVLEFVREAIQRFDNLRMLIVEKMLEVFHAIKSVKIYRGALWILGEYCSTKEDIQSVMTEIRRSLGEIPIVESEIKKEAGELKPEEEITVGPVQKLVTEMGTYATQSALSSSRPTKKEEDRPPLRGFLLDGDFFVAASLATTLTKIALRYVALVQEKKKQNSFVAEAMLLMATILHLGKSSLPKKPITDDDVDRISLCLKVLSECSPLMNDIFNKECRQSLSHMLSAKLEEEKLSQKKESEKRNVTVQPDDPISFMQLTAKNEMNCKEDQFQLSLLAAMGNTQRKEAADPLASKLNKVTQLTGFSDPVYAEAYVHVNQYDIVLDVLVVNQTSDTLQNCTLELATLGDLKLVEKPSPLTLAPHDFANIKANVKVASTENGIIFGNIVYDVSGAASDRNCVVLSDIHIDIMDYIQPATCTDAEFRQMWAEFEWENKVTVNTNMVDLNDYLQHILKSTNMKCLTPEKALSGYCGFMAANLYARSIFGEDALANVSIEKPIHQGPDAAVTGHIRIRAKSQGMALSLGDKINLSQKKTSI
Chain of UniProt P78417 (P78417 whole entry, looked up): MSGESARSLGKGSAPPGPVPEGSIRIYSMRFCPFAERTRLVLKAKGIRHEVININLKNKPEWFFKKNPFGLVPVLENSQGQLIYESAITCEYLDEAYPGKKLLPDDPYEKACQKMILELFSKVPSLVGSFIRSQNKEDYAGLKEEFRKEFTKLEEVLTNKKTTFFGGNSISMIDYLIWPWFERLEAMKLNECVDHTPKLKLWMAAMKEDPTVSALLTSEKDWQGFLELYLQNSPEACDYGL

| Target | log2 ratio of iodoacetamide-alkyne labeling |
| --- | --- |
| PEX3 C65 (UniProt P56589) | 0.385 |
| COPB1 C248 (UniProt P53618) | -0.00654 |
| UniProt P60891_C165 | -0.19 |
| TRIM28 C717 (UniProt Q13263) | -0.00982 |
| SPECC1 C740 (UniProt Q5M775) | -0.0117 |
| NFKB2 C57 (UniProt Q00653) | 1.24 (active) |
| ETFDH C561 (UniProt Q16134) | 0.595 |
| TLE1 C526 (UniProt Q04724) | 1.15 (active) |
| TBCE C371 (UniProt Q15813) | 0.185 |
| ERCC6L C356 (UniProt Q2NKX8) | 0.193 |
| GSTO1 C32 (UniProt P78417) | 2.51 (active) |
| REEP5 C18 (UniProt Q00765) | 0.482 |
| CHAF1A C190 (UniProt Q13111) | 1.08 (active) |
